Results with a measured potency or affinity are listed apart. Inconclusive results are not listed. The source made the active and inactive calls. The rule behind the calls is not given here.
Biological target: CAAX prenyl protease 1 (Saccharomyces cerevisiae (strain ATCC 204508 / S288c)) (UniProt P47154)
Assay: yeast CAAX protease Ste24 inhibition – biochemical, S. cerevisiae, plate reader, cherry-pick, dose response (AID 488815)
Conditions: series mostly up to 10 µM

Chain of CAAX prenyl protease 1 (Saccharomyces cerevisiae (strain ATCC 204508 / S288c)) (P47154 whole entry, looked up): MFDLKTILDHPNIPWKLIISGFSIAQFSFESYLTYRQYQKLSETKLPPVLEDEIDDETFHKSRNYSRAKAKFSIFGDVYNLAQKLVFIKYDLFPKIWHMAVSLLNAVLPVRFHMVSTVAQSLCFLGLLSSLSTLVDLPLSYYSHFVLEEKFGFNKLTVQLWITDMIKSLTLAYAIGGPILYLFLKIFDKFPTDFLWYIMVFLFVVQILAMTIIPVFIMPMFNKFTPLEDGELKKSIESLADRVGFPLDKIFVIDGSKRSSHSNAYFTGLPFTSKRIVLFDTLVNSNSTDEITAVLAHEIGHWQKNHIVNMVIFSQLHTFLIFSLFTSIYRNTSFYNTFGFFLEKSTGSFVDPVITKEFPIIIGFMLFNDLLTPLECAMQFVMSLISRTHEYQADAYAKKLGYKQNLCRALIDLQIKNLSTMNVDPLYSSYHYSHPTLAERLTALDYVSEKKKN

outcome, inactive:
CCn1cc(/C=C(\NC(=O)c2ccccc2F)C(=O)N2CCOCC2)c2ccccc21
COc1ccc(S(=O)(=O)N(CC(=O)N2CCCC2)Cc2ccccc2)cc1
CCOC(=O)c1c(NC(=O)COc2ccccc2F)sc2c1CC(C)(C)NC2(C)C
CC1CCN(C(=O)c2cc3nc(-c4ccccc4)cc(-c4ccccc4)n3n2)CC1
CC(C)N1CCN(Cc2ccc(OCc3ccccc3)cc2)CC1CCO (stereo not drawn)
CCCC(=O)N1CCN(c2ccc(NC(=O)c3cc4ccccc4o3)cc2Cl)CC1
COc1ccc(S(=O)(=O)NCC2CCCO2)cc1NC(=O)c1ccccc1F (stereo not drawn)
Cn1c(CN2CCOCC2)c(C#N)c2ccccc21
Cc1ccc(C(=O)N2N=C(c3ccccc3O)CC2c2ccccc2)cc1 (stereo not drawn)
Cc1ccccc1OC(C)C(=O)N1CCC(Cc2ccccc2)CC1 (stereo not drawn)
COc1ccc(C(=O)/C=C/c2ccc(OC)cc2OC)c(O)c1
Cc1ccc(NS(=O)(=O)c2ccc(NC(=O)N3CCCCC3)cc2)cc1
O=C(C1CCC(=O)N(C2CC2)C1)N1CCN(c2ccccc2Cl)CC1 (stereo not drawn)
O=C(C(Cc1ccccc1)N1C(=O)c2ccccc2C1=O)N1c2ccccc2CCc2ccccc21 (stereo not drawn)
COc1ccc(Cc2nc3ccc(C(=O)N4CCCC4)cc3o2)cc1
CCCCNC(=S)N=Nc1c(O)n(Cc2ccccc2)c2ccccc12
COc1cc2ccccc2cc1C(=O)N(CCN(C)C)c1nc2ccc(C)cc2s1
Cc1cccc(NS(=O)(=O)c2ccc(C)c(C(=O)OCC(=O)Nc3cc(C)on3)c2)c1

Reference: PubChem BioAssay AID488815 (Broad Institute, 2010)
